Data from PubChem BioAssay (Tox21).
Records with an inconclusive call do not appear. Where a call stands in place of a potency, no number is given. Active and inactive are the calls of the source. Unless noted, calls come from the whole dose curve; as a rule, active = well fitted curve in the direction sought with a large enough effect in the repeat runs; inconclusive = weak or mixed curves; inactive = no such curve, though single readings can be large; an effect the other way counts as inactive or inconclusive.

Assays:
[1] = qHTS assay to identify small molecule agonists of the endoplasmic reticulum stress response signaling pathway (AID 1159516; active = well fitted activation curve with a large enough effect in the signal ratio in the repeat runs, not every such curve was filed as active; the % refers to the signal ratio)
In short: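 ER stress element reporter (bla) in HeLa. 1,500 cells/well, overnight attachment; 5 hr compound; 2 hr RT substrate; dual-emission fluorescence.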

[2] = qHTS assay to identify small molecule agonists of the AP-1 signaling pathway - cell viability counter screen (AID 1159525; calls by dose curve; note: nearly all actives have a fitted effect of over 55% in size; note: potency is the fitted concentration of half-maximal effect)
In short: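 AP-1-bla ME-180 cells in Opti-MEM with 0.5% dialyzed FBS, compound exposure 5 h at 37 C in 15-point titration. Viability read in the same wells as ATP content by CellTiter-Glo luminescence, normalised to tetra-n-octylammonium bromide and DMSO controls.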

[3] = qHTS assay to identify small molecule antagonists of the retinoic acid receptor (RAR) signaling pathway (AID 1159552; note: nearly all actives have a fitted effect of over 50% in size; note: potency is the fitted concentration of half-maximal effect)
In short: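 C3RL4 RARE-luc cells, overnight plating; retinol 1 uM final added right after compound; 6 hr 37 C; luciferase read at 30 min RT.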

[4] = qHTS assay to identify small molecule antagonists of the estrogen related receptor (ERR) signaling pathway from Tox21 library - cell viability counter screen (AID 1224834); note: nearly all actives have a fitted effect of over 30% in size; note: potency is the fitted concentration of half-maximal effect
In short: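 Viability readout (CellTiter-Fluor fluorescence, 30 min at 37 C) multiplexed with the ERR assay; cells treated 17.5 h at 37 C with compounds delivered in DMSO.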

[5] = biological target: Luciferin 4-monooxygenase (Photinus pyralis) (UniProt P08659); assay: qHTS assay to identify small molecule inhibitors of firefly luciferase (AID 1224835); note: nearly all actives have a fitted effect of over 25% in size; note: potency is the fitted concentration of half-maximal effect
Sequence of Luciferin 4-monooxygenase (Photinus pyralis) (P08659 whole entry, looked up): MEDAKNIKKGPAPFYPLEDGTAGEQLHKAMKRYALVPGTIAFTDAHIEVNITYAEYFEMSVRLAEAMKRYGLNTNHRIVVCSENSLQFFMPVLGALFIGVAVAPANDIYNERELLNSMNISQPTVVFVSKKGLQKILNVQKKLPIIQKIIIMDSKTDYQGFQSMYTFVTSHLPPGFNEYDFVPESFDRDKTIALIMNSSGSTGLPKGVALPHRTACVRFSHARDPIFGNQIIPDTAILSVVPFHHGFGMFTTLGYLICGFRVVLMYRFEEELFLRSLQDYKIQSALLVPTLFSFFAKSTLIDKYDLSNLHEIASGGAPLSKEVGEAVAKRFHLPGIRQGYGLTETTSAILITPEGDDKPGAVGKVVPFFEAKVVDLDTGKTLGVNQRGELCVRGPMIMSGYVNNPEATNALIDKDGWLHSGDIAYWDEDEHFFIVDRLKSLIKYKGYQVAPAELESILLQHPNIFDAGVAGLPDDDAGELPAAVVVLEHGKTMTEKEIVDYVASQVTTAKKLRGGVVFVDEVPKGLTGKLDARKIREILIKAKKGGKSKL
In short: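 Biochemical qHTS: compounds run as interplate titrations against purified firefly enzyme, with D-luciferin and ATP each at its KM concentration. Light output recorded by CCD imaging.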

[6] = qHTS assay to identify small molecule agonists of the constitutive androstane receptor (CAR) signaling pathway - cell viability counter screen (AID 1224836); note: nearly all actives have a fitted effect of over 45% in size; note: potency is the fitted concentration of half-maximal effect
In short: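 Using CellTiter-Fluor, viability of HepG2 cells harbouring hCAR and CYP2B6-2.2kb was measured following 23 h incubation with a 15-concentration compound series plus PK11195 (0.75 uM final).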

[7] = qHTS assay to identify small molecule antagonists of the retinoid-related orphan receptor gamma (ROR-gamma) signaling pathway - cell viability counter screen (AID 1159520); note: nearly all actives have a fitted effect of over 50% in size; note: potency is the fitted concentration of half-maximal effect
In short: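 Tet-on ROR gamma CHO cells were given compounds for 2 hr, then doxycycline hyclate at 1 uM final, and incubated 16 hr at 37 C. Viability was measured as ATP content by CellTiter-Glo luminescence.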

[8] = qHTS assay to identify small molecule agonists of the retinoic acid receptor (RAR) signaling pathway (AID 1159553); note: potency is the fitted concentration of half-maximal effect
In short: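 Cell line C3RL4, RARE luciferase reporter. Treatment: compounds in DMSO, 6 hr, 37 C, 5% CO2, after overnight plating. Detection: luminescence, 30 min RT after reagent.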

[9] = qHTS assay to identify small molecule agonists of the RXR signaling pathway - cell viability counter screen (AID 1159529); note: nearly all actives have a fitted effect of over 50% in size; note: potency is the fitted concentration of half-maximal effect
In short: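 In this parallel viability measure, GeneBLAzer RXR-alpha HEK 293T cells (2% charcoal-stripped FBS) were given a 5 hr preincubation, treated with compounds 16 hr at 37 C, and read by CellTiter-Glo luminescence.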

[10] = qHTS assay to identify small molecule antagonists of the retinoid acid receptor (RAR) signaling pathway - cell viability counter screen (AID 1159551); note: nearly all actives have a fitted effect of over 35% in size
In short: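 Following overnight attachment, C3RL4 reporter cells received DMSO-dissolved compounds and then retinol (1 uM final). Six hours later at 37 C, ATP content was measured by CellTiter-Glo luminescence.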

[11] = qHTS assay to identify small molecule antagonists of the estrogen related receptor (ERR) signaling pathway - cell viability counter screen (AID 1224818);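 note: series mostly up to about 46 µM; viability measured after 17.5 h of compound exposure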
In short: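 Here, ERR cells are plated at 2,000 cells per well, allowed 6 h to attach, and treated with compounds in DMSO for 17.5 h at 37 C. CellTiter-Fluor is then added and fluorescence read after 30 min.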

[12] = qHTS assay to identify small molecule antagonists of the estrogen related receptor (ERR) signaling pathway (AID 1224819;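 note: luminescence from an ERR-driven luciferase reporter measured with One-Glo reagent; series mostly up to about 46 µM; nearly all actives have a fitted effect of over 50% in size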)
In short: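 LOPAC library screened for antagonism as reduced One-Glo luminescence in ERR reporter cells (2,000/well). Compounds were added after 6 h pre-incubation and left 18 h at 37C; reading followed a 30 min room-temperature reagent step.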

[13] = qHTS assay to identify small molecule agonists of the estrogen related receptor (ERR) signaling pathway (AID 1224820)
In short: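 Quantitative HTS of the LOPAC library used NTP ERR reporter cells treated 18 h at 37 C. Signal is luminescence after One-Glo addition and a 30 min room-temperature incubation.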

[14] = system: estrogen-related receptor alpha (ERRalpha) with PGC-1alpha coactivator, human; assay: qHTS assay to identify small molecule antagonists of the estrogen related receptor signaling pathway with the pleiotropic PPARgamma coactivator (PGC) (AID 1224821; calls by dose curve)
In short: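 Quantitative HTS for antagonism: PGC/ERR cells received compounds after 6 h attachment and were incubated 18 h at 37 C, with luminescence (One-Glo) as the endpoint.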

[15] = qHTS assay to identify small molecule antagonists of the estrogen related receptor signaling pathway with the pleiotropic PPARgamma coactivator (PGC) cell viability counter screen (AID 1224822;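 note: series mostly up to about 46 µM; viability read after 17.5 h compound exposure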)
In short: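 qHTS format, DMSO compound stocks pin-transferred onto PGC/ERR cells 6 h after plating; 17.5 h exposure at 37 C, then CellTiter-Fluor fluorescence.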

[16] = qHTS assay to identify small molecule agonists of the estrogen related receptor signaling pathway with the pleiotropic PPARgamma coactivator (PGC) (AID 1224823)
In short: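 Cell-based luciferase assay in the NTP-supplied PGC/ERR line, 2,000 cells/well; 18 h compound exposure at 37 C, luminescence after One-Glo.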

[17] = biological target: Nuclear receptor ROR-gamma (Homo sapiens) (UniProt P51449); assay: qHTS assay to identify small molecule antagonists of the retinoid-related orphan receptor gamma (ROR-gamma) signaling pathway (AID 1159521; note: nearly all actives have a fitted effect of over 50% in size; note: potency is the fitted concentration of half-maximal effect)
In short: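 Decreased RORE-driven luciferase luminescence indicates antagonism. Tet-on RORγ CHO cells received compound, then 1 uM final doxycycline 2 h later; signal read after 16 h incubation.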

[18] = qHTS assay to identify small molecule agonists of the endoplasmic reticulum stress response signaling pathway - cell viability counter screen (AID 1159517; calls by dose curve; note: nearly all actives have a fitted effect of over 50% in size; note: potency is the fitted concentration of half-maximal effect)
In short: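 Counter-screen wells were identical to the reporter wells. Cells were plated at 1,500 per well and dosed for 5 hr, then read for luminescence 30 min after CellTiter-Glo addition.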

[19] = qHTS assay to identify small molecule agonists of the AP-1 signaling pathway (AID 1159526; calls by dose curve)
[20] = biological target: Retinoic acid receptor RXR-alpha (Homo sapiens) (UniProt P19793); assay: qHTS assay to identify small molecule agonists of the RXR signaling pathway (AID 1159527; calls by dose curve; note: nearly all actives have a fitted effect of over 35% in size)
Sequence of Retinoic acid receptor RXR-alpha (Homo sapiens) (P19793 whole entry, looked up): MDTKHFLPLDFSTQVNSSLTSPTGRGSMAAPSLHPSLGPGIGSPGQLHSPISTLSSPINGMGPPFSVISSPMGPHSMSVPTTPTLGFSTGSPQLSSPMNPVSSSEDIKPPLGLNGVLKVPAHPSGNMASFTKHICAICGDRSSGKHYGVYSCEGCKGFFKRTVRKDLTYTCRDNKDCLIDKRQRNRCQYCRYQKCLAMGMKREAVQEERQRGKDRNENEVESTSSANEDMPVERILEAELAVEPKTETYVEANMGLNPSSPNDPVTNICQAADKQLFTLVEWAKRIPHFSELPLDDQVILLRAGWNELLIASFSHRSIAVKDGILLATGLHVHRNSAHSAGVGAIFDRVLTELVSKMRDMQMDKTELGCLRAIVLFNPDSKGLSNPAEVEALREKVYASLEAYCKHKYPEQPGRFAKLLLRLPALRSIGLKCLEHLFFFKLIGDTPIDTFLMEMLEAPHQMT
In short: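 16 hr incubation of compound-treated RXR-alpha-UAS-bla HEK 293T cells (2% charcoal-stripped FBS, 37 C) preceded a 2 hr room-temperature LiveBLAzer FRET substrate step and blue/green fluorescence measurement.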

With `O[C@@H](c1cc(C(F)(F)F)nc2c(C(F)(F)F)cccc12)[C@H]1CCCCN1` the Potency [1] was “inactive”, the Potency [2] was “inactive” and the Potency [3] was 23.7 µM (active). The Potency [4] was 29.8 µM (active), the Potency [5] was “inactive” and the Potency [6] was 29.8 µM (active).

In the case of `C=CC(=O)OCCOCC(CC)(COCCOC(=O)C=C)COCCOC(=O)C=C`, the Potency [1] was “inactive”, the Potency [7] was 11.3 µM (active) and the Potency [3] was 31.9 µM (active). For the same compound, the Potency [8] was 7.14 µM (active), the Potency [4] was 16 µM (active) and the Potency [5] was “inactive”. The Potency [6] was 71.4 µM (active).

For `CNCC[C@H](Oc1cccc2ccccc12)c1cccs1`, the Potency [1] was “inactive”, the Potency [7] was “inactive” and the Potency [2] was “inactive”. For the same compound, the Potency [9] was 23.9 µM (active), the Potency [10] was “inactive” and the Potency [3] was 23.7 µM (active). The Potency [6] was 21.1 µM (active).

In the case of `Cc1c(C(=O)O)cccc1[N+](=O)[O-]`, the Potency [1] was “inactive”, the Potency [7] was “inactive” and the Potency [2] was “inactive”. The Potency [10] was “inactive”, the Potency [3] was “inactive” and the Potency [4] was “inactive”. The Potency [5] was “inactive” and the Potency [6] was “inactive”.

With `S=P(N1CC1)(N1CC1)N1CC1` the Potency [1] was “inactive”, the Potency [7] was “inactive” and the Potency [10] was “inactive”. The Potency [8] was “inactive”, the Potency [11] was “inactive” and the Potency [12] was “inactive”. The outcome [13] was “inactive”, the outcome [14] was “inactive” and the Potency [15] was “inactive”. The outcome [16] was “inactive”, the Potency [4] was “inactive” and the Potency [5] was “inactive”. The Potency [6] was “inactive”.

In the case of `CC(O)C#CC(C)O` (stereo not drawn), the Potency [1] was “inactive”, the Potency [7] was 27 µM (active) and the Potency [17] was 19.1 µM (active). For the same compound, the Potency [9] was 43.2 µM (active), the Potency [3] was 30.3 µM (active) and the Potency [5] was “inactive”.

In the case of `COC(=O)[C@]1(C)CCC[C@@]2(C)[C@H]1CC=C1C=C(C(C)C)CC[C@@H]12`, the Potency [18] was 49 µM (active), the Potency [7] was “inactive” and the Potency [17] was “inactive”. For the same compound, the Potency [2] was “inactive”, the Potency [19] was “inactive” and the Potency [9] was “inactive”. The Potency [10] was “inactive”, the Potency [3] was “inactive” and the Potency [8] was “inactive”. The Potency [4] was “inactive”, the Potency [5] was “inactive” and the Potency [6] was “inactive”.

For `O=S(=O)(O)CCCN1CCOCC1`, the Potency [1] was “inactive”, the Potency [7] was “inactive” and the Potency [2] was “inactive”. The Potency [19] was “inactive”, the Potency [20] was “inactive” and the Potency [9] was “inactive”. The Potency [10] was “inactive”, the Potency [3] was “inactive” and the Potency [8] was “inactive”. The Potency [4] was “inactive”, the Potency [5] was “inactive” and the Potency [6] was “inactive”.

With `Cc1cccc(Br)c1` the Potency [1] was “inactive”, the Potency [7] was “inactive” and the Potency [9] was 55.3 µM (active). For the same compound, the Potency [10] was “inactive”, the Potency [3] was “inactive” and the Potency [4] was “inactive”. The Potency [5] was “inactive” and the Potency [6] was “inactive”.

For `CCCCCCC(C)Nc1ccc(Nc2ccccc2)cc1` (stereo not drawn), the Potency [1] was “inactive”, the Potency [2] was 49 µM (active) and the Potency [10] was “inactive”. For the same compound, the Potency [8] was “inactive”, the Potency [5] was “inactive” and the Potency [6] was “inactive”.

With `COC(=O)C1=C(C)NC(C)=C(C(=O)OCCCN2CCC(c3ccccc3)(c3ccccc3)CC2)C1c1cccc([N+](=O)[O-])c1` (stereo not drawn) the Potency [1] was “inactive”, the Potency [17] was 23.7 µM (active) and the Potency [2] was “inactive”. The Potency [10] was “inactive”, the Potency [8] was “inactive” and the Potency [4] was 21.1 µM (active).

With `COC(=O)CC#N` the Potency [1] was “inactive”, the Potency [7] was “inactive” and the Potency [2] was “inactive”. For the same compound, the Potency [19] was “inactive”, the Potency [9] was “inactive” and the Potency [10] was “inactive”. The Potency [3] was “inactive”, the Potency [8] was “inactive” and the Potency [4] was “inactive”. The Potency [5] was “inactive” and the Potency [6] was “inactive”.

For `O=C1OC(OC(=O)c2cccnc2Nc2cccc(C(F)(F)F)c2)c2ccccc21` (stereo not drawn), the Potency [1] was “inactive”, the Potency [7] was “inactive” and the Potency [2] was “inactive”. For the same compound, the Potency [10] was “inactive”, the Potency [3] was “inactive” and the Potency [4] was “inactive”. For the same compound, the Potency [5] was “inactive” and the Potency [6] was “inactive”.

For `C=C(C)C(=O)OCCC[Si](Cl)(Cl)Cl`, the Potency [18] was “inactive”, the Potency [7] was “inactive” and the Potency [17] was “inactive”. For the same compound, the Potency [2] was “inactive”, the Potency [19] was “inactive” and the Potency [20] was “inactive”. The Potency [10] was “inactive”, the Potency [8] was “inactive” and the Potency [4] was “inactive”. For the same compound, the Potency [5] was “inactive” and the Potency [6] was “inactive”.

With `CCCCCCCCCCCCCCNCCO` the Potency [18] was 23.9 µM (active), the Potency [7] was 26.6 µM (active) and the Potency [17] was “inactive”. For the same compound, the Potency [2] was “inactive”, the Potency [19] was “inactive” and the Potency [10] was “inactive”. For the same compound, the Potency [4] was “inactive” and the Potency [6] was “inactive”.

With `CCCCCCOc1ccc(O)cc1` the Potency [1] was “inactive”, the Potency [7] was “inactive” and the Potency [17] was “inactive”. The Potency [10] was “inactive”, the Potency [3] was “inactive” and the Potency [8] was 0.611 µM (active). The Potency [4] was 27.3 µM (active) and the Potency [5] was 35.6 µM (active).

In the case of `CC(=O)OC(OC(C)=O)c1ccc([N+](=O)[O-])o1`, the Potency [1] was “inactive”, the Potency [17] was 31.2 µM (active) and the Potency [9] was 49.8 µM (active). For the same compound, the Potency [3] was 27.8 µM (active), the Potency [4] was 62.2 µM (active) and the Potency [5] was “inactive”.

For `NC(=O)c1ccccc1N`, the Potency [1] was “inactive”, the Potency [17] was “inactive” and the Potency [19] was “inactive”. The Potency [20] was “inactive”, the Potency [9] was “inactive” and the Potency [10] was “inactive”. The Potency [3] was “inactive”, the Potency [8] was “inactive” and the Potency [4] was “inactive”. For the same compound, the Potency [5] was “inactive” and the Potency [6] was “inactive”.

For `CC(C)N=C(N)/N=C(\N)Nc1ccc(Cl)cc1`, the Potency [1] was “inactive”, the Potency [7] was “inactive” and the Potency [2] was “inactive”. For the same compound, the Potency [19] was “inactive”, the Potency [9] was “inactive” and the Potency [10] was “inactive”. For the same compound, the Potency [8] was “inactive”, the Potency [5] was “inactive” and the Potency [6] was “inactive”.

With `C[C@@H]1CC[C@H]2C(C)(C)[C@H]3C[C@@]12CC[C@@]3(C)O` the Potency [1] was “inactive”, the Potency [17] was “inactive” and the Potency [2] was “inactive”. The Potency [20] was “inactive”, the Potency [10] was “inactive” and the Potency [3] was “inactive”. For the same compound, the Potency [8] was “inactive”, the Potency [4] was “inactive” and the Potency [5] was “inactive”. The Potency [6] was “inactive”.

With `CCc1ccc(O)c(C(C)(C)C)c1` the Potency [1] was “inactive”, the Potency [7] was “inactive” and the Potency [17] was “inactive”. The Potency [5] was “inactive” and the Potency [6] was “inactive”.
